Test results as given in PubChem BioAssay AID1159580 (chemical genetic matrix, 2015).
Where “and” joins values, the source holds several entries; their conditions need not be identical. Identical values can stand only once. Screen size: about 5,500 compounds; about 2,000 (36%) were called active. Roughly 18% stayed inconclusive and do not appear here. Cut-off read from the data, not from the text of the source: active = normalized growth mostly below about 0.91 (no sharp cut-off); inconclusive = no clear call, values can overlap the other calls; inactive = mostly above about 0.92. The list shows a part of the results.

Assay: chemical genetic growth profiling, strain panel (AID 1159580);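 note: tested at 20 µM; growth read once vehicle control cultures reached saturation at 30 °C; 1 = growth at the plate median or of vehicle wells; lower values mean less growth of the strain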
Conditions: growth OD

Measured: normalized growth

Nc1ccc(S(=O)(=O)Nc2ccnn2-c2ccccc2)cc1
inactive: S. cerevisiae deletion strains, locus YJR075W, strain HOC1, hits give low values 1.02 and 1.03 | S. cerevisiae deletion strains, locus YKL009W, strain mrt4, hits give low values 0.976 | S. cerevisiae deletion strains, locus YKL068W, hits give low values 1 | S. cerevisiae deletion strains, locus YKL085W, strain MDH1 (second series), hits give low values 0.999 | S. cerevisiae deletion strains, locus YKL085W, strain MDH1, hits give low values 0.999 | S. cerevisiae deletion strains, locus YKL160W, strain elf1, hits give low values 0.989 | S. cerevisiae deletion strains, locus YKL190W, strain CNB1, hits give low values 1.01 | S. cerevisiae deletion strains, locus YKR001C, strain vps1, hits give low values 0.992 | S. cerevisiae deletion strains, locus YKR026C, strain gcn3, hits give low values 0.965 | S. cerevisiae deletion strains, locus YKR091W, strain srl3, hits give low values 0.997 | S. cerevisiae deletion strains, locus YLL001W, strain dnm1, hits give low values 0.979 | S. cerevisiae deletion strains, locus YLL026W, hits give low values 0.997 | S. cerevisiae deletion strains, locus YLL041C, strain sdh2, hits give low values 0.986 | S. cerevisiae deletion strains, locus YLR027C, strain aat2, hits give low values 0.985 | S. cerevisiae deletion strains, locus YLR039C, strain RIC1, hits give low values 0.982 | S. cerevisiae deletion strains, locus YLR058C, strain SHM2, hits give low values 1.01 | S. cerevisiae deletion strains, locus YLR102C, strain apc9, hits give low values 0.99 | S. cerevisiae deletion strains, locus YLR113W, strain HOG1, hits give low values 0.998 | S. cerevisiae deletion strains, locus YLR221C, strain rsa3, hits give low values 0.986 | S. cerevisiae deletion strains, locus YLR258W, strain gsy2, hits give low values 0.998 | S. cerevisiae deletion strains, locus YLR262C, strain YPT6 (second series), hits give low values 0.885 | S. cerevisiae deletion strains, locus YLR262C, strain YPT6, hits give low values 0.993 | S. cerevisiae deletion strains, locus YLR268W, strain sec22, hits give low values 0.998 | S. cerevisiae deletion strains, locus YLR320W, strain mms22, hits give low values 1.03 | S. cerevisiae deletion strains, locus YLR330W, strain CHS5, hits give low values 1 | S. cerevisiae deletion strains, locus YLR342W, strain FKS1 (second series), hits give low values 0.983 | S. cerevisiae deletion strains, locus YLR342W, strain FKS1, hits give low values 1.01 | S. cerevisiae deletion strains, locus YLR357W, strain rsc2, hits give low values 1 | S. cerevisiae deletion strains, locus YLR370C, strain arc18, hits give low values 1.01 | S. cerevisiae deletion strains, locus YLR371W, strain rom2, hits give low values 0.99 | S. cerevisiae deletion strains, locus YLR384C, strain iki3, hits give low values 0.977 | S. cerevisiae deletion strains, locus YLR418C, strain cdc73, hits give low values 1.01 | S. cerevisiae deletion strains, locus YML016C, strain PPZ1, hits give low values 1.01 | S. cerevisiae deletion strains, locus YML032C, strain rad52, hits give low values 0.996 | S. cerevisiae deletion strains, locus YML120C, strain ndi1, hits give low values 0.99 | S. cerevisiae deletion strains, locus YML124C, strain tub3, hits give low values 1 | S. cerevisiae deletion strains, locus YMR058W, strain fet3, hits give low values 0.986 | S. cerevisiae deletion strains, locus YMR078C, strain ctf18, hits give low values 0.998 | S. cerevisiae deletion strains, locus YMR125W, strain sto1, hits give low values 0.954 | S. cerevisiae deletion strains, locus YMR129W, hits give low values 0.988 | S. cerevisiae deletion strains, locus YMR205C, strain PFK2, hits give low values 1.05 | S. cerevisiae deletion strains, locus YMR223W, strain ubp8, hits give low values 0.991 | S. cerevisiae deletion strains, locus YMR231W, strain pep5, hits give low values 0.997 | S. cerevisiae deletion strains, locus YMR263W, strain SAP30, hits give low values 1.03 | S. cerevisiae deletion strains, locus YMR307W, strain GAS1, hits give low values 0.943 and 0.968 | S. cerevisiae deletion strains, locus YNL067W, strain RPL9B, hits give low values 1.02 | S. cerevisiae deletion strains, locus YNL071W, strain lat1, hits give low values 0.993 | S. cerevisiae deletion strains, locus YNL128W, strain TEP1, hits give low values 0.995 | S. cerevisiae deletion strains, locus YNL175C, strain NOP13, hits give low values 1.01 | S. cerevisiae deletion strains, locus YNL183C, strain NPR1, hits give low values 0.899 | S. cerevisiae deletion strains, locus YNL197C, strain WHI3, hits give low values 1.01 | S. cerevisiae deletion strains, locus YNL209W, strain ssb2, hits give low values 0.994 | S. cerevisiae deletion strains, locus YNL224C, strain SQS1, hits give low values 1 | S. cerevisiae deletion strains, locus YNL233W, strain BNI4, hits give low values 1.02 | S. cerevisiae deletion strains, locus YNL248C, strain rpa49, hits give low values 0.957 | S. cerevisiae deletion strains, locus YNL250W, strain rad50, hits give low values 1 | S. cerevisiae deletion strains, locus YNL271C, strain bni1, hits give low values 0.993 | S. cerevisiae deletion strains, locus YNL298W, strain CLA4, hits give low values 1.01 | S. cerevisiae deletion strains, locus YNL307C, strain MCK1, hits give low values 0.99 | S. cerevisiae deletion strains, locus YNL322C, strain KRE1 (second series), hits give low values 1 | S. cerevisiae deletion strains, locus YNL322C, strain KRE1, hits give low values 1.01 and 1.02 | S. cerevisiae deletion strains, locus YNR049C, strain mso1, hits give low values 0.996 | S. cerevisiae deletion strains, locus YNR052C, strain pop2, hits give low values 0.981 | S. cerevisiae deletion strains, locus YOL006C, strain TOP1, hits give low values 1.07 | S. cerevisiae deletion strains, locus YOL012C, strain htz1 1.59 | S. cerevisiae deletion strains, locus YOL147C, strain pex11, hits give low values 1.01 | S. cerevisiae deletion strains, locus YOR001W, strain rrp6, hits give low values 0.969 | S. cerevisiae deletion strains, locus YOR061W, strain CKA2, hits give low values 1.01 | S. cerevisiae deletion strains, locus YOR069W, strain VPS5, hits give low values 1.01 | S. cerevisiae deletion strains, locus YOR070C, strain gyp1, hits give low values 0.997 | S. cerevisiae deletion strains, locus YOR080W, strain dia2, hits give low values 1 | S. cerevisiae deletion strains, locus YOR083W, strain WHI5 (second series), hits give low values 1.03 | S. cerevisiae deletion strains, locus YOR083W, strain WHI5, hits give low values 0.968 | S. cerevisiae deletion strains, locus YOR106W, strain vam3, hits give low values 0.977 | S. cerevisiae deletion strains, locus YOR136W, strain idh2, hits give low values 1 | S. cerevisiae deletion strains, locus YOR144C, strain elg1, hits give low values 1 | S. cerevisiae deletion strains, locus YOR184W, strain ser1, hits give low values 0.996 | S. cerevisiae deletion strains, locus YOR231W, strain MKK1, hits give low values 0.974 | S. cerevisiae deletion strains, locus YOR265W, strain rbl2, hits give low values 1 | S. cerevisiae deletion strains, locus YOR270C, strain vph1, hits give low values 0.997 | S. cerevisiae deletion strains, locus YOR290C, strain snf2, hits give low values 0.957 | S. cerevisiae deletion strains, locus YOR316C, strain cot1, hits give low values 0.994 | S. cerevisiae deletion strains, locus YPL051W, strain arl3, hits give low values 0.978 | S. cerevisiae deletion strains, locus YPL055C, strain LGE1, hits give low values 1.05 and 1.01 | S. cerevisiae deletion strains, locus YPL078C, strain atp4, hits give low values 0.963 | S. cerevisiae deletion strains, locus YPL106C, strain sse1, hits give low values 0.993 | S. cerevisiae deletion strains, locus YPL240C, strain hsp82, hits give low values 0.979 | S. cerevisiae deletion strains, locus YPL241C, strain CIN2, hits give low values 1.01 | S. cerevisiae deletion strains, locus YPL256C, strain CLN2, hits give low values 0.975 | S. cerevisiae deletion strains, locus YPR119W, strain clb2, hits give low values 0.997 | S. cerevisiae deletion strains, locus YPR141C, strain kar3, hits give low values 1 | S. cerevisiae deletion strains, locus YPR163C, strain tif3, hits give low values 1 | S. cerevisiae deletion strains, locus YPR167C, strain met16, hits give low values 0.991 | S. cerevisiae deletion strains, strain wtn01, hits give low values 1 | S. cerevisiae strains, strain wild type, hits give low values 1.01
